Activity calls are given as the source filed them.

Experiment [1] concerns PRMT1 (protein arginine N-methyltransferase 1). Briefly: PRMT1 binders on small-molecule microarrays, primary screen, biochemical, small-molecule microarray, 635 nm fluorescence (AID 1088).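 Further: binding of Prmt1 protein to compounds spotted on small-molecule microarray slides.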 As to conditions: small-molecule microarray binding, higher = more signal.
A short description of experiment [2]: yeast growth modulation, basal conditions, primary screen, YJM789 clinical isolate, OD600, 24 h (AID 1089).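 Further: growth of clinical yeast isolate S. cerevisiae YJM 789 seeded 1000 cells per well; test concentration not given here.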 As to conditions: S. cerevisiae YJM789 growth, higher = more signal, called active from +8 up or from −8 down.
Experiment [3] can be described thus: fission yeast growth modulation, primary screen, strain 972, OD600, 24 h, no modulator (AID 1090).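 Further: basal condition with compound alone and no growth modifier present; test concentration not given here.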 As to conditions: S. pombe 972 growth, higher = more signal, called active from +8 up or from −8 down.
The nature of experiment [4]: S. cerevisiae growth modulation with rapamycin, primary screen, strain BY4716, OD600, 96 h (AID 1091). Further: test concentration not given here. To be noted: higher = more signal, called active from +8 up or from −8 down.
Experiment [5] deals with Torsin-1A-interacting protein 2 (Homo sapiens) (UniProt Q8NFQ8). Briefly: LULL1 binders on small-molecule microarray, primary screen, cell lysate, human LULL1 lysate, 635/667 nm fluorescence (AID 1092).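 Further: probe is lysate of COS7 cells overexpressing human LULL1; score merges per-feature 667 nm fluorescence with signal-to-noise.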 As to conditions: hLULL1 lysate binding, 635 nm fluorescence, higher = more signal.
Sequence of Torsin-1A-interacting protein 2 (Homo sapiens) (Q8NFQ8 whole entry, looked up): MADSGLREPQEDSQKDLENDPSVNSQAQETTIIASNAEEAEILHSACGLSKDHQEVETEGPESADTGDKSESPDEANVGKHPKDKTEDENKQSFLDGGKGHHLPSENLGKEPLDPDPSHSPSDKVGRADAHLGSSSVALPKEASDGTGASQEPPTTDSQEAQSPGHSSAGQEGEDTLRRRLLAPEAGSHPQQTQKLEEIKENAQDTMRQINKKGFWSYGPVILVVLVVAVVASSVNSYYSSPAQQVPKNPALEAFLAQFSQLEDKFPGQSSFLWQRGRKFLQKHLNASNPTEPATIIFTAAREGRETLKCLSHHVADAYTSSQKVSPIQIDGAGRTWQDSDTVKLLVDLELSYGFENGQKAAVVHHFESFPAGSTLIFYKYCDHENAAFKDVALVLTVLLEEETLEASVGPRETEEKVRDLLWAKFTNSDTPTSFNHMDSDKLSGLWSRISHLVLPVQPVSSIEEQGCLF
The nature of experiment [6]: E. coli growth modulation, two-sided OD650, primary screen, E. coli filamentation project, strain DRC41, 24 h (AID 1093).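 Further: MC1000 strain lacking acrAB efflux and sulA so SOS filamentation is blocked; test concentration not given here.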 To be noted: OD650, 24 h, higher = more signal, called active from +8 up or from −8 down.
A short description of experiment [7]: small-molecule microarray binders of probe aLefty2, primary screen, biochemical, biotinylated probe, 635/667 nm fluorescence (AID 1094).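 Further: score merges spot fluorescence near 667 nm with spot signal-to-noise ratio.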 As to conditions: higher = more signal.
The test system of experiment [8] is Noggin (protein binding on small-molecule microarray). The experiment can be described thus: Noggin binders on small-molecule microarray, primary screen, biochemical, 635/667 nm fluorescence (AID 1095).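 Further: score merges 667 nm feature fluorescence with signal to noise over triplicate slides.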 As to conditions: 635 nm fluorescence, higher = more signal.
In experiment [9] the target is Neurogenic locus notch homolog protein 3 (Homo sapiens) (UniProt Q9UM47). Briefly: NOTCH3 binders on small-molecule microarray, primary screen, biochemical, 635/667 nm fluorescence (AID 1096). As to conditions: NOTCH3 binding, 635 nm fluorescence, higher = more signal.
Sequence of Neurogenic locus notch homolog protein 3 (Homo sapiens) (Q9UM47 whole entry, looked up): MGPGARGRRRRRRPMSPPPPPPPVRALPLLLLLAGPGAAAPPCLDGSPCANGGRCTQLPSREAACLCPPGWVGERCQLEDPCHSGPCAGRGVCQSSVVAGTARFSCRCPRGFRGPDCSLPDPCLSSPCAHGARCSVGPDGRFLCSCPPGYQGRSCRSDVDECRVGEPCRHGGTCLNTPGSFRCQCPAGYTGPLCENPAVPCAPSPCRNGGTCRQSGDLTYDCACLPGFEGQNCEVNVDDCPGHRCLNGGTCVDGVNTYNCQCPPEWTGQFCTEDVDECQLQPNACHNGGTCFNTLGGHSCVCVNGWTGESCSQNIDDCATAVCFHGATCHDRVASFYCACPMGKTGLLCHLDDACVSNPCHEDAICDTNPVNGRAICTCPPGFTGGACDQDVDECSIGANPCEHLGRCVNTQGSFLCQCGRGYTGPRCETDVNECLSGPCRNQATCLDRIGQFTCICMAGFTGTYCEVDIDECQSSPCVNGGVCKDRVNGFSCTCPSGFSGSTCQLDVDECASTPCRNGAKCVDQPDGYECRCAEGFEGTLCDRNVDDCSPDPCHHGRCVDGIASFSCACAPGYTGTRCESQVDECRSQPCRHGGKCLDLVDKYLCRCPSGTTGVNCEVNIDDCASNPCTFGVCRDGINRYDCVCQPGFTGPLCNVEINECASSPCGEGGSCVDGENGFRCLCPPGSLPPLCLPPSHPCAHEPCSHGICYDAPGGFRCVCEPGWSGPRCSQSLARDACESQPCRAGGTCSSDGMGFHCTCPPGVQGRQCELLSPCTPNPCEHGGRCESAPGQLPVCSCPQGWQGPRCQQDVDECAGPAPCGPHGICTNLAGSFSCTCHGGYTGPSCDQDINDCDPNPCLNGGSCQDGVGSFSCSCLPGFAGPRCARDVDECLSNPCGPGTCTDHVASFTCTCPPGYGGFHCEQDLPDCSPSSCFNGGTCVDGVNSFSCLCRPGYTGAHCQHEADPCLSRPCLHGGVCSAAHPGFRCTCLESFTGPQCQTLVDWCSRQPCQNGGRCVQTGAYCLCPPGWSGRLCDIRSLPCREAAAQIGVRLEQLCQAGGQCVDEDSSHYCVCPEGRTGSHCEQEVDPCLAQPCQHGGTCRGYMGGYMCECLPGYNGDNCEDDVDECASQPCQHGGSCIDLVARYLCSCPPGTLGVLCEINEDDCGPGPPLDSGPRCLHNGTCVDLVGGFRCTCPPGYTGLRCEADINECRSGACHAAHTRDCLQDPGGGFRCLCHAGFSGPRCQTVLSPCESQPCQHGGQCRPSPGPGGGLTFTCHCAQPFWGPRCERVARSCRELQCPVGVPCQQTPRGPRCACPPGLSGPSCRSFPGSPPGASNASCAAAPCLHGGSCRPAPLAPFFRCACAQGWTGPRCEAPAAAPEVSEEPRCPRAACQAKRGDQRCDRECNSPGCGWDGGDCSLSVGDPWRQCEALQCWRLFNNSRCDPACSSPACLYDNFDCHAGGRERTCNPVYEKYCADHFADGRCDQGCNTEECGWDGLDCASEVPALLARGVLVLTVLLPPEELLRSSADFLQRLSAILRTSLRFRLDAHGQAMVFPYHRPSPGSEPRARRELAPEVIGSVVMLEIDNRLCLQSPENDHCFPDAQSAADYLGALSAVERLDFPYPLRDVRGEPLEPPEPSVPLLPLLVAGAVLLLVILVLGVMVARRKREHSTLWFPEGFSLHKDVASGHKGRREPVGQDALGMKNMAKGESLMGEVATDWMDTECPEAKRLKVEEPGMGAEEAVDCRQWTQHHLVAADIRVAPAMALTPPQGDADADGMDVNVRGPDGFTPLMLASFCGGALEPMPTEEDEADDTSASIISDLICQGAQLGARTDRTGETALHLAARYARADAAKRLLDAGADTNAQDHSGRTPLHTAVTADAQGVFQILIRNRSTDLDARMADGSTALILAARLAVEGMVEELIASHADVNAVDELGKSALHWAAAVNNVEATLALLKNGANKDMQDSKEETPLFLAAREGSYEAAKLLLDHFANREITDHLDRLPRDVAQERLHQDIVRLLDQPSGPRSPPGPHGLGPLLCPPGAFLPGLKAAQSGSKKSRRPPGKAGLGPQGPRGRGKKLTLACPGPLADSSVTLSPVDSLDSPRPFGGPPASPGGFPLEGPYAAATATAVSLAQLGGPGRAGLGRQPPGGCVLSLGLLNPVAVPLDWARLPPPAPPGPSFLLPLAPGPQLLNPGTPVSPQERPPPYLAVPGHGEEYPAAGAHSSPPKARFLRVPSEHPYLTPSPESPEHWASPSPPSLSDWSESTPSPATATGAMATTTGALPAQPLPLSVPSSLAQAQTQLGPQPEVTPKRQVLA
Experiment [10] can be described thus: small-molecule microarray binders of probe aEGFR, primary screen, biochemical, biotinylated probe, 635/667 nm fluorescence (AID 1097).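 Further: probe is a biotinylated anti-EGFR antibody binding compounds printed on slides; score combines fluorescence near 667 nm and signal to noise of each spot.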 To be noted: higher = more signal.
The test system of experiment [11] is Plasmodium falciparum Sir2 (PF13_0152, Sir2A). The experiment can be described thus: pfSir2 binders on small-molecule microarrays, primary screen, biochemical, small-molecule microarray, 635 nm fluorescence (AID 1098).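 Further: score merges spot fluorescence intensity with its signal-to-noise ratio.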 As to conditions: small-molecule microarray binding, fluorescence 635 nm; higher = more signal.
The nature of experiment [12]: small-molecule microarray binders of probe aDKK1, primary screen, biochemical, biotinylated probe, 635/667 nm fluorescence (AID 1099).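 Further: score merges 667nm spot fluorescence with signal to noise across triplicate slides; reference of the scale not given here.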 To be noted: higher = more signal.
Experiment [13] in a line: small-molecule microarray binders of probe aCHRDL2, primary screen, biochemical, biotinylated probe, 635/667 nm fluorescence (AID 1100). To be noted: higher = more signal.
A short description of experiment [14]: splicing luciferase reporter signal modulators, primary screen, spliceosome inhibition project, cell-based, HEK293, splice +/- reporter (AID 1101).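 Further: HEK293 cells carrying a splicing-competent luciferase reporter gene; test concentration not given here.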 To be noted: luminescence, 24 h, higher = more signal, called active from +8 up or from −8 down. On the technique in general: A reporter such as luciferase makes a cellular process visible.
Experiment [15] addresses Fibroblast growth factor 10 (Homo sapiens) (UniProt O15520). The experiment can be described thus: FGF10 binders on small-molecule microarrays, primary screen, biochemical, small-molecule microarray, 635 nm fluorescence (AID 1102). To be noted: FGF10 binding, fluorescence 635 nm, higher = more signal.
The test system of experiment [16] is glycogen synthase kinase-3 (GSK3A per assay name; protocol says GSK3B). The experiment can be described thus: GSK3 binders on small-molecule microarrays, primary screen, biochemical, small-molecule microarray, 635 nm fluorescence, GSK3A (AID 1103). Further: the record names both GSK3A and GSK3B. To be noted: small-molecule microarray binding, fluorescence 635 nm; higher = more signal.
For experiment [17], the target named is Epidermal growth factor receptor (Homo sapiens) (UniProt P00533). Briefly: EGFR binders on small-molecule microarrays, primary screen, biochemical, small-molecule microarray, 635 nm fluorescence (AID 1104).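 Further: score merges 667 nm emission intensity with spot signal to noise over triplicate slides.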 To be noted: EGFR binding, higher = more signal.
Sequence of Epidermal growth factor receptor (Homo sapiens) (P00533 whole entry, looked up): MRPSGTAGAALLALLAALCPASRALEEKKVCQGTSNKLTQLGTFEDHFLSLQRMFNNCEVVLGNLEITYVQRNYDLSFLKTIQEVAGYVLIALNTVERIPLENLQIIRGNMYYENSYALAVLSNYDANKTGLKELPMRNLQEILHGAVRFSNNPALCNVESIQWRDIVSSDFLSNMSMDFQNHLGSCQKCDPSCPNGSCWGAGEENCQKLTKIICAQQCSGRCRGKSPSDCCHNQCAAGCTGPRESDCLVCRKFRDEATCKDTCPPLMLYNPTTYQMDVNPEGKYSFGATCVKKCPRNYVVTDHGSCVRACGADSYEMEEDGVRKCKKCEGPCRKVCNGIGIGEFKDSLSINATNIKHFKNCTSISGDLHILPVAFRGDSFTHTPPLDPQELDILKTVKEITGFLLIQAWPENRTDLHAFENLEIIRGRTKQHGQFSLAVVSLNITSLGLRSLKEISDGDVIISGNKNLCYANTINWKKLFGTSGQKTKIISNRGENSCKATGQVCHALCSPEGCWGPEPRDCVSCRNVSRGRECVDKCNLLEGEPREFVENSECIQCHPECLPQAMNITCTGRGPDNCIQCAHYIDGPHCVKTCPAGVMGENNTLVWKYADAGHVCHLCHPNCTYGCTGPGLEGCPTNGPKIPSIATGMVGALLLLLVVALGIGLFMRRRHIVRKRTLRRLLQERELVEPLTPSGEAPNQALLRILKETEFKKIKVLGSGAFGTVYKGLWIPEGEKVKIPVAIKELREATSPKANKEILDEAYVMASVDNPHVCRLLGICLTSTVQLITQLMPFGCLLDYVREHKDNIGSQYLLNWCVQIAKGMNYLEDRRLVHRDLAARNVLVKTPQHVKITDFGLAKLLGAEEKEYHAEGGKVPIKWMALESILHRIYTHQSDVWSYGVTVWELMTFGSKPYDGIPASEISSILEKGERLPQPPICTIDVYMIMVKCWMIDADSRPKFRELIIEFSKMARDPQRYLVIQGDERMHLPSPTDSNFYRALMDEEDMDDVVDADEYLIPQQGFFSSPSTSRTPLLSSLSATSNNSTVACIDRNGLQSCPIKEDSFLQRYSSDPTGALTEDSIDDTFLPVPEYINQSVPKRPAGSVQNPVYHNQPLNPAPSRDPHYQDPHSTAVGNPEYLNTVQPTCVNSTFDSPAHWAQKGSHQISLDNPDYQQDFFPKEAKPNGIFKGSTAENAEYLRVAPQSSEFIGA
The target in experiment [18] is Follistatin-related protein 3 (Homo sapiens) (UniProt O95633). Briefly: FSTL3 binders on small-molecule microarrays, primary screen, biochemical, small-molecule microarray, 635 nm fluorescence (AID 1105).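 Further: score merges emission near 667 nm and signal to noise per printed spot across three slides.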 To be noted: FSTL3 binding, higher = more signal.
Sequence of Follistatin-related protein 3 (Homo sapiens) (O95633 whole entry, looked up): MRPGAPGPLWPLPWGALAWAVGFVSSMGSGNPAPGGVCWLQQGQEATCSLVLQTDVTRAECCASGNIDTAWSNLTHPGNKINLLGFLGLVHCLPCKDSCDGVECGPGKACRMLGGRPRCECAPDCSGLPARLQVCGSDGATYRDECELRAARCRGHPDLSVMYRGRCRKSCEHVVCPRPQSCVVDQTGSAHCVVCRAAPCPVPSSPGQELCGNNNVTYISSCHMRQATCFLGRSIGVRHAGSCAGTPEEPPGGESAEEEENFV
Experiment [19] addresses Dickkopf-related protein 1 (Homo sapiens) (UniProt O94907). The experiment can be described thus: DKK1 binders on small-molecule microarrays, primary screen, biochemical, small-molecule microarray, 635 nm fluorescence scan (AID 1106).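 Further: score merges emission near 667 nm with signal to noise over three replicate slides.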 To be noted: DKK1 binding, higher = more signal.
In experiment [20] the test system is Inhibin beta A chain (activin A). Briefly: INHBA (activin A) binders on microarrays, primary screen, biochemical, small-molecule microarray, 635 nm fluorescence scan (AID 1107).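 Further: mouse activin A protein probed at 4.33 µg/mL on printed slides; score merges bound-protein fluorescence near 667 nm with spot signal-to-noise.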 As to conditions: small-molecule microarray binding, higher = more signal.

Sequence of Dickkopf-related protein 1 (Homo sapiens) (O94907 whole entry, looked up): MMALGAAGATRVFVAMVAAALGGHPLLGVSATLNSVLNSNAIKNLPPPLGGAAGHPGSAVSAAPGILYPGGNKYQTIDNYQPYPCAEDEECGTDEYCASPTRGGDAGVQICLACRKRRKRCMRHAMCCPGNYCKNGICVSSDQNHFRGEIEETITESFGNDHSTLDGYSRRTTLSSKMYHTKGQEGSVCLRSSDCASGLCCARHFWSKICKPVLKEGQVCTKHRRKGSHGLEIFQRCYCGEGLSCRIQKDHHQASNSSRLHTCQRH
Sequence of Fibroblast growth factor 10 (Homo sapiens) (O15520 whole entry, looked up): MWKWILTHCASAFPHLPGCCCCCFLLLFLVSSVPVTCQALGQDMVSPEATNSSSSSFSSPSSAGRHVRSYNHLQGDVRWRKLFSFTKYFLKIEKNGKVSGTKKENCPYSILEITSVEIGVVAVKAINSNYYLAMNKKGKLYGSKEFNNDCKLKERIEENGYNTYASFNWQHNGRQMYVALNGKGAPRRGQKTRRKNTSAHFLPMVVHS

In the case of `CC1CC/C=C\[C@H]2OC34C=CCN(C(C)C)C(=O)[C@H]3N(CCCO)C(=O)[C@@H]4C2C(=O)O1` (stereo not given in full), the composite z-score in experiment [1] was 1.04; in [5], 1.29; in experiment [7] it was 0.131; in experiment [8] it was -1.42; in experiment [9] it was -0.344; in [10], -0.214. Further, the composite z-score is 1.29 in experiment [11]; -0.268 in experiment [12]; 0.0886 in [13]; -0.79 in experiment [15]; -0.785 in experiment [16]; -1.74 in experiment [17]. The composite z-score was -1.21 in experiment [18], -1.23 in experiment [19] and -0.476 in experiment [20]. Further, the z-score in experiment [2] was -1.36 (inactive); in experiment [3], -1.14 (inactive); in experiment [4] it was -0.24 (inactive); in experiment [6], 1.14 (inactive); in experiment [14] it was -0.037 (inactive).
Regarding `CCCC[C@@H](O)C1=C(C)C[C@H]2C(=O)N(Cc3ccccc3)C(=O)[C@H]2[C@H]1CO`, the composite z-score in [1] was 0.18; in experiment [5], -0.463; in experiment [7], -0.0998; in [8], 0.283; in [9], 0.15; in experiment [10], -0.159. In addition, the composite z-score in experiment [11] is 0.222; in experiment [12], -0.407; in [13] it was -0.494; in [15] it was 0.264; in [16] it was -0.0254; in experiment [17], 0.464. Also, the composite z-score is 0.449 in experiment [18], 0.524 in [19] and 0.899 in experiment [20]. Further, the z-score was -0.812 (inactive) in [2]; -2.19 (inactive) in [3]; 0.0211 (inactive) in [4]; 0.706 (inactive) in [6]; 0.0445 (inactive) in [14].
In the case of `C=CC[C@@H]1C=C[C@H](ON=C[C@@H](OC)[C@H](C)C=CCC(=O)OC)[C@@H](CO)O1`, the composite z-score in experiment [1] was 0.325; in [5], 0.485; in experiment [7], -0.124; in [8] it was 0.471; in [9] it was -0.39; in experiment [10], 0.0129. Besides, the composite z-score in [11] was -0.433; in [12], -0.0759; in [13], -0.615; in [15], 0.423; in [16] it was 0.306; in [17], -0.0453. Besides, the composite z-score in experiment [18] was 0.343; in [19] it was 0.17; in experiment [20], 0.496. In addition, the z-score in [2] is 0.78 (inactive); in experiment [3], 0.173 (inactive); in [4], 0.634 (inactive); in [6] it was 0.23 (inactive); in experiment [14] it was 0.653 (inactive).
`C=CC[C@@H]1C=C[C@H](ON=C(C)CCN2CCc3nc(CC)c(CC)cc3C2)[C@@H](CO)O1`: the composite z-score in experiment [1] is 1.21; in experiment [5] it was 1.07; in experiment [7], 0.0522; in experiment [8] it was 0.981; in [9] it was 0.717; in [10], -0.0435. The composite z-score in experiment [11] is 1.17; in [12], 0.0057; in experiment [13] it was 0.386; in experiment [15] it was -0.0543; in [16], 0.491; in [17] it was 0.609. Also, the figures for the composite z-score in [18], in [19] and in experiment [20] were 1.14, 0.907 and 1.8, respectively. Moreover, the z-score is -1.12 (inactive) in experiment [2]; -0.0455 (inactive) in experiment [3]; -0.384 (inactive) in experiment [4]; 0.544 (inactive) in [6]; 0.00248 (inactive) in experiment [14].
In the case of `COc1ccc(O[C@H]2C=C[C@@H](c3ccccc3)O[C@@H]2COC(=O)CCC(C)=NOC(C)CN2CCCCc3nc(C)c(C)cc32)cc1` (stereo not given in full), the composite z-score in [1] was -0.285; in experiment [5], 0.283; in experiment [7], -0.0769; in experiment [8], 0.294; in experiment [9], -1.33; in experiment [10], -0.0614. Also, the composite z-score in [11] was 1.42; in experiment [12], -0.0789; in [13], 0.208; in [15], -0.154; in [16] it was -0.86; in [17] it was -0.457. In addition, the values for the composite z-score in experiment [18], in [19] and in experiment [20] were -0.106, -0.0649 and 1.36, respectively. In addition, the z-score was -0.258 (inactive) in experiment [2]; -1.87 (inactive) in experiment [3]; -0.889 (inactive) in experiment [4]; 1.14 (inactive) in [6]; -0.665 (inactive) in [14].
